Only some compounds are listed: those with a hit (about 3.2% of all), similar ones and a draw of the others.
ClpP mod: qHTS Assay for Activators of ClpP | Potency, µM (doses to about 57.5 µM) | actives 1.9% (n = 340,000) | purified B. subtilis ClpP, FRET peptide cleavage, 20 min; active = well fitted falling curve with a large enough effect; inconclusive = small, poorly fitted or top-dose-only effect; inactive = no such curve, though single readings can be large or run the other way; note: the source files actives as falling curves though it sought activators and does not explain the sign; nearly all actives have a fitted effect of over 65% in size
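ClpP 10 microg/mL final, pH 8 Tris/KCl buffer with BSA, glycerol, Tween-20; compound pinned in; FRET-FV substrate; RT 20 min; Ex320/Em430; ΔFRET vs ADEP 5.8 microM, DMSO, no enzyme.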
GLP1R ag: GLP-1 receptor (human) agonism; P43220; HEK293 GLP-1R CRE-luciferase, luminescence, 4-6 h; cells express a hypersensitive GLP-1R form; Potency, µM (titrated, usually from 45.6 µM), actives largely listed as activators; actives 0.007% (n = 380,000)
HEK293 tox: cytotoxic in the GLP-1 receptor inverse agonist counter-screen | HEK293 cAMP-luciferase reporter cells, luminescence, 24 h | Potency, µM (highest dose often 38.3 µM), usual class: inhibitors | actives 0.13% (n = 410,000) | AID 624418;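 note: loss of luciferase light is scored as toxicity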
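Quantitative HTS format, 1536 wells, 200 cells/uL seeded. Compounds: 23 nL, 24 h, 37 °C. Detection: luciferase reagent, luminescence at 12 min RT; decreased signal taken as cytotoxic.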
GLP-1R inv ag: GLP-1 receptor (human) inverse agonism; P43220; HEK293 GLP-1R CRE-luciferase, luminescence, 24 h; GLP-1R form is constitutively active; actives 1.6% (n = 410,000); Potency, µM (highest dose often 38.3 µM), usual class: inhibitors; note: nearly all actives have a fitted effect of over 55% in size
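Inverse agonism was detected as reduced cAMP-driven luciferase luminescence after 24 h compound treatment. The cells were HEK293 clones expressing constitutively active human GLP-1R with the reporter. Reporter-only and GPR119 cell lines served as counterscreen controls.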
Large screens that a line does not name were inactive; ! = not confirmed by another sample. Unless noted, calls come from the whole dose curve; as a rule, active = well fitted curve in the direction sought with a large enough effect; inconclusive = small, poorly fitted or top-dose-only effect, or another doubt; inactive = no such curve, though single readings can be large; an effect the other way counts as inactive or inconclusive.

COc1cc(C(=O)Oc2ccccc2/C=N/NC(=O)c2ccc(Cl)cc2)cc(OC)c1OC	GLP-1R inv ag 2.8µM
Cc1cccc(CN2C(=O)N/C(=C/c3cc(C)n(-c4cc(C)ccn4)c3C)C2=O)c1	GLP-1R inv ag 10µM
CCc1cccc(C)c1NC(=S)NCCc1c(C)[nH]c2ccc(C)cc12	HEK293 tox inconclusive, GLP-1R inv ag inconclusive
O=C(c1cccs1)N1CCN(c2ccc(Cl)cc2)CC1	none (no result: ClpP mod)
COc1cccc(S(=O)(=O)Nc2ccc(C(=O)Nc3ccncc3)cc2)c1	GLP-1R inv ag inconclusive
CCOc1cc2[nH]c(=O)n(CCCCC(=O)NCc3ccco3)c(=O)c2cc1OCC	ClpP mod 35µM
COc1ccc(-n2nc3cc(C)c(NC(=O)c4cccnc4)cc3n2)cc1	ClpP mod 25µM
Cc1ccc(C)c(-n2c(-c3csc(C)c3)n[nH]c2=S)c1	ClpP mod inconclusive, HEK293 tox inconclusive
CCc1ccccc1N(CC)C(=O)C1CCN(c2ncnc3c2nc2n3CCCCC2)CC1	GLP-1R inv ag 8.9µM
COc1cc2c(cc1NC(=O)Nc1ccccc1)oc1ccccc12	ClpP mod 28µM, GLP-1R inv ag inconclusive
COc1cc2nc(Nc3cccc(C)c3)nc(N)c2cc1OC	ClpP mod inconclusive, GLP-1R inv ag inconclusive (no result: GLP1R ag)
NC1=NC[C@@H](Cc2ccc(O)cc2)N1CCC12CC3CC(CC(C3)C1)C2	GLP-1R inv ag 8.9µM
CC(C)(C)n1nnnc1C(c1ccc(C(F)(F)F)cc1)N(Cc1ccccc1)Cc1ccco1 (centres undefined)	GLP-1R inv ag 5.6µM
CCOC(=O)N1CCC(NC(=O)CC(NS(=O)(=O)c2ccc(Cl)cc2)c2ccco2)CC1 (centres undefined)	ClpP mod 32µM
CCc1ccc(C(=O)c2cn(CC(=O)Nc3ccc4c(c3)OCO4)c3ccc(CC)cc3c2=O)cc1	none
COc1ccc(OCC(=O)NC(Cc2c[nH]c3ccccc23)C(=O)O)cc1 (centres undefined)	none (no result: GLP1R ag)
O=C1C(=C(O)c2ccccc2)C(=O)c2ccccc21	HEK293 tox inconclusive
Cc1cc(C)cc(NC(=O)CSc2nnc(CNC(=O)c3c(F)cccc3Cl)o2)c1	none (no result: GLP1R ag)
CCOC(=O)c1ccccc1NC(=O)CN1CCCN(Cc2cc(C)ccc2C)S1(=O)=O	ClpP mod inconclusive (no result: GLP1R ag)
C=C(C)CNC(=S)NN=C1c2ccccc2-c2ccccc21	GLP1R ag 11.2µM, HEK293 tox inconclusive, GLP-1R inv ag inconclusive (no result: ClpP mod)
Cc1nn2c(Nc3ccc(F)cc3)c3c(nc2c1-c1ccccc1)CCC3	none
CC(C)NCC(O)COC1CCC(C(C)(C)C)CC1 (centres undefined)	HEK293 tox inconclusive, GLP-1R inv ag 7.1µM (no result: ClpP mod)
CS(=O)(=O)N1CCC(N2CCN(Cc3ccc(F)cc3)C(=O)C2=O)CC1	none (no result: GLP1R ag)
Cc1cccc(C(=O)NC(NCCc2ccccc2)C(Cl)(Cl)Cl)c1 (centres undefined)	GLP-1R inv ag 4.5µM
Cc1cc(F)ccc1NC(=O)CN(C)S(=O)(=O)c1ccc(C(=O)N2CCOCC2)s1	none (no result: GLP1R ag)
Cc1cc(C)c2c(c1)-c1cc(C)nn1C(c1ccc3c(c1)OCO3)N2 (centres undefined)	ClpP mod 31.6µM
CCCOc1ccc(-c2nc(N3CCC(C)CC3)c3ccccc3n2)cc1	ClpP mod 20µM (no result: GLP1R ag)
COc1ccc2[nH]c(=O)c(CN(C)C(=O)COc3ccccc3)cc2c1	ClpP mod 31.6µM
CCOc1ccc2nc(NCCNC(=O)Nc3cccc(C)c3)c(C#N)cc2c1	ClpP mod 16µM, GLP-1R inv ag inconclusive
COc1ccccc1CC(=O)Nc1ccc2nc(Nc3cccc(Cl)c3)cc(C)c2c1	GLP-1R inv ag inconclusive
COc1cc(OC)c2c(C)cc(=O)oc2c1C(CCN1CCN(c2ccccc2)CC1)c1ccc2c(c1)OCO2 (centres undefined)	ClpP mod 32µM, HEK293 tox inconclusive, GLP-1R inv ag inconclusive
COc1cc2c(cc1OC)-c1cc(N3CCCCCC3)nc(=O)n1CC2	ClpP mod 25µM, GLP1R ag inconclusive
CCN1CCN(c2ncc3c(n2)CCN(Cc2ccc(OC(C)C)cc2)C3)CC1	GLP-1R inv ag 10µM (no result: GLP1R ag)
O=C1C(=C(c2ccccc2)c2ccccc2)Nc2ccccc21	HEK293 tox inconclusive, GLP-1R inv ag 3.2µM
CC(C)Cc1nc2oc3c(NCc4cccnc4)ncnc3c2c2c1CCC2	ClpP mod 17.8µM
COc1cc2c(cc1OC)-c1cc(NC3CCCCCC3)nc(=O)n1CC2	ClpP mod 25µM, GLP1R ag inconclusive
CC(=O)Nc1cc(-c2ccccc2)ccc1O	none
COc1ccc(CN2CCN(CCc3ccccc3)C(CCO)C2)c(O)c1 (centres undefined)	GLP-1R inv ag 11.2µM (no result: ClpP mod)
N#Cc1cc(-c2ccc(Cl)cc2)cn(Cc2c(Cl)cccc2Cl)c1=O	ClpP mod 25µM
Nc1cccc2[nH]c(=O)c3ccccc3c12	ClpP mod 28µM
O=C(NCc1ccco1)/C(=C/C=C/c1ccccc1)NC(=O)c1ccco1	none
COc1cc(OC)cc(-c2sc3ccc(OC)cc3c2-c2ccc(O)cc2)c1	ClpP mod inconclusive, GLP-1R inv ag inconclusive
O=c1c(Cc2ccc(Cl)cc2)c(O)ccn1Cc1cccc(Cl)c1	GLP-1R inv ag inconclusive
CCOC(=O)c1sc(N2C(=O)c3oc4ccc(F)cc4c(=O)c3C2c2ccc(C)cc2)nc1C (centres undefined)	none (no result: GLP1R ag, HEK293 tox, GLP-1R inv ag)
CCc1ccc2c(c1)c(=O)c(S(=O)(=O)c1ccccc1)cn2CC(=O)Nc1ccc(OC)cc1	none
CCOC(=O)c1ccc(Nc2nc(N)c3cc(OC)c(OC)cc3n2)cc1	ClpP mod 32µM!, HEK293 tox inconclusive, GLP-1R inv ag inconclusive
O=C(Nc1cccc2ccccc12)c1ccc([N+](=O)[O-])cc1	none
C/C(CC(=O)Nc1cccc2c1CCCC2)=N\NC(=O)c1ccccc1N	ClpP mod 28µM
CN(C)c1ccc(/C=C/c2ccnc3ccc(I)cc23)cc1	none (no result: GLP1R ag, HEK293 tox, GLP-1R inv ag)
COc1cc2nc(Nc3ccc(C)c(C)c3)nc(N)c2cc1OC	ClpP mod inconclusive, HEK293 tox inconclusive, GLP-1R inv ag 10µM
Cc1cc(C)c(OCC(=O)Nc2cccc(NC(=O)c3ccco3)c2)c(Br)c1	GLP-1R inv ag inconclusive
Cc1noc(C)c1S(=O)(=O)N(CC(=O)Nc1ccc(C(F)(F)F)cc1)c1ccc(C(C)C)cc1	none
Cc1ccc(Cl)cc1N(CC(=O)Nc1cccc(N(C)S(C)(=O)=O)c1)S(C)(=O)=O	none
Cc1c(C)c2ccc(OCC(=O)N(C)C)c(C)c2oc1=O	none
COc1cc2c(cc1NC(=O)C(C)NCc1ccccc1)oc1ccccc12 (centres undefined)	GLP-1R inv ag 11µM
Cc1ccc(Cn2c(C(C)Nc3nc(-c4ccc(F)cc4)cs3)nc3cc(Cl)c(Cl)cc32)cc1 (centres undefined)	GLP-1R inv ag 11.2µM
Cc1ccc(S(=O)(=O)c2c(N)n(CCCN(C)C)c3nc4ccccc4nc23)cc1	GLP-1R inv ag inconclusive
CCN1c2ccccc2-c2nc(SCC(=O)Nc3cc(C)c(Cl)cc3OC)ncc2S1(=O)=O	none (no result: GLP1R ag)
O=C(Nc1ncc2c(n1)-c1ccccc1OC2)c1ccc(F)cc1	none (no result: ClpP mod)
Cc1ccc(C(c2cc(Cl)c3cccnc3c2O)N2CCN(C)CC2)cc1 (centres undefined)	GLP-1R inv ag inconclusive (no result: ClpP mod)
